UBC9 SUMO inh: blocks human SUMOylation mediated by UBC9 | HTRF SUMOylation assay, SAE1/SAE2 + UBC9, in vitro | inhibition, % at 35 µM | 0.36% of 290,000 active | AID 2006; in the data active = inhibition above about 50%, passing the limit was not always enough
Casp6 inh: inhibitors of human caspase-6; P55212; purified caspase-6, Z-VEID-R110 cleavage fluorescence; 0.53% of 350,000 active; inhibition, % at 12.5 µM;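 active = mean inhibition across replicates at least about 35%, with every replicate also reaching that limit, limit read from the data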;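 note: 0% = median of neutral control wells and 100% = no fluorescence left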
Target sequence (P55212 24-179 limits assumed): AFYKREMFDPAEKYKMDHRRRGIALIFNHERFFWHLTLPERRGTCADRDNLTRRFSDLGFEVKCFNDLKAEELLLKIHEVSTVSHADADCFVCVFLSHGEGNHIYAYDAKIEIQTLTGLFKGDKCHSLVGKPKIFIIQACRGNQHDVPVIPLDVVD
Target sequence (P55212 194-293 limits assumed): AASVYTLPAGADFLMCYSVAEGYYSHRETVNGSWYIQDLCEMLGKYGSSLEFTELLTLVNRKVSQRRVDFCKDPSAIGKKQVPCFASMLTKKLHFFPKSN
NSD2 inh: inhibitors of human histone methyltransferase NSD2; inhibition, % at 12.5 µM; O96028; AID 743445; NSD2 peptide methylation, AlphaScreen, 120 min; 0.54% of 310,000 active; in the data active = inhibition above about 50%
SIRT5 block: inhibitors of human sirtuin-5 desuccinylase; Q9NXA8; Purified SirT5, succinyl-peptide AMC, trypsin-coupled fluorescence; inhibition, % at 15 µM; 1.1% of 330,000 active; AID 652115; in the data active = inhibition above about 15%
Target sequence (Q9NXA8 whole entry, looked up): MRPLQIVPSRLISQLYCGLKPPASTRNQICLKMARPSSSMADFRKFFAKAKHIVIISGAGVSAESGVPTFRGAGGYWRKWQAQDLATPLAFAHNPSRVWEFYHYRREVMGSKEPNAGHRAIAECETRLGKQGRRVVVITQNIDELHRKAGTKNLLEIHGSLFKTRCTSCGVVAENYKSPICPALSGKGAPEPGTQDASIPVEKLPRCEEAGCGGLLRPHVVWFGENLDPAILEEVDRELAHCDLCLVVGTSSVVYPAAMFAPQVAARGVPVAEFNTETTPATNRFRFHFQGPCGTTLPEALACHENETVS
* = called active by the depositor; ? = inconclusive; nt = not tested or not shown; ! = a repeat was not active. Most compounds without a hit are left out; they make up all but 1.6% or so of the library.

SMILES	UBC9 SUMO inh	Casp6 inh	NSD2 inh	SIRT5 block
C[C@@H]1CN([C@@H](C)CO)C(=O)c2cc(NS(C)(=O)=O)ccc2O[C@H]1CN(C)C(=O)NC1CCCCC1	nt	8	nt	2
COc1cccc(C(=O)N2CCN(C(=O)c3cccc4ccccc34)CC2)c1OC	18	nt	1	nt
COc1ccccc1CNC(=O)c1ccc(CS(=O)(=O)c2ccc(Cl)cc2)o1	nt	nt	-5	nt
CCN1CCc2c(sc(N)c2C#N)C1	19	nt	16	nt
C[C@@H]1CCCCO[C@@H](CN(C)C)[C@H](C)CN([C@H](C)CO)C(=O)c2cc(NC(=O)Nc3ccccc3)ccc2O1	nt	-4	nt	-4
C[C@@H]1CN([C@@H](C)CO)S(=O)(=O)c2ccc(/C=C/c3ccccc3)cc2O[C@H]1CN(C)C(=O)c1ccc2c(c1)OCO2	nt	0	nt	27*
Cc1ccc(S(=O)(=O)Cc2ccc(C(=O)O)o2)cc1	13	52*	40	-1
Cc1ccc(S(=O)(=O)N(C)C[C@H]2OCCCC[C@@H](C)Oc3ccc(NC(=O)Nc4ccccc4)cc3C(=O)N([C@@H](C)CO)C[C@@H]2C)cc1	nt	-1	nt	1
O=C(O)c1cc(N2N=C(C(F)(F)F)/C(=C/C=C/c3ccco3)C2=O)ccc1Cl	?	95*	nt	63*
CC(C)CC#Cc1ccc2c(c1)O[C@H](CN(C)C(=O)Cc1ccccc1)[C@H](C)CN([C@@H](C)CO)S2(=O)=O	nt	-1	nt	2
O=S(=O)(N[C@H]1CC[C@@H](CCn2cc(-c3cccc(F)c3)nn2)O[C@@H]1CO)c1ccc(Cl)cc1	nt	-2	nt	-1
C[C@@H]1CN([C@H](C)CO)C(=O)Cc2cc(NC(=O)NC3CCCCC3)ccc2O[C@@H]1CN(C)Cc1ccc(-c2ccccc2)cc1	nt	0	nt	0
CO[C@H]1CN(C)C(=O)c2cc(NS(=O)(=O)c3ccc(Cl)cc3)ccc2OC[C@H](C)N(C)C[C@H]1C	nt	-7	nt	-2
O=C(C[C@@H]1CC[C@@H]2[C@H](COC[C@@H](O)CN2C(=O)Nc2ccc(Cl)c(Cl)c2)O1)NCc1ccncc1	nt	1	nt	-1
Oc1c(Br)cc(Br)cc1CNc1cccc2cccnc12	75*	0	5	2
CN(C)/C=C/C(=O)c1ccc(Cl)c([N+](=O)[O-])c1	12	0	-2	17*
CCCC(=O)Nc1ccc2c(c1)OC[C@H](C)N(Cc1ccccc1)C[C@@H](C)[C@@H](OC)CN(C)C2=O	nt	-1	nt	37*
CCOc1ccc(N2C(=O)C3ON(c4ccccc4)C(c4ccco4)C3C2=O)cc1 (configuration not stated)	-14	2	-14	-1
O=C(Cc1ccccc1)NN1C(=O)/C(=C/c2ccccc2C(=O)O)SC1=S	-29	62*	0	5
COc1ccc(NC(=O)Nc2ccc3c(c2)C(=O)N([C@@H](C)CO)C[C@@H](C)[C@@H](CN(C)S(=O)(=O)c2ccc(C)cc2)O3)cc1	nt	13	nt	19*
O=C(O)c1ccc(-n2cccc2/C=C2/SC(=O)N(CC(=O)N3CCCC3)C2=O)cc1	41	66*	nt	19*
CCC(=O)Nc1ccc2c(c1)OC[C@H](C)N(Cc1cccc(F)c1)C[C@@H](C)[C@H](OC)CN(C)C2=O	nt	-4	nt	20*
COc1ccccc1C#Cc1ccc2c(c1)[C@@H]1[C@@H](CCN1C(=O)c1cccc(F)c1)[C@H](CO)N2	nt	-1	nt	18*
CCOC(=O)C1=C(C)N=c2s/c(=C\c3ccc(OCC(=O)O)c(OC)c3)c(=O)n2C1c1ccc(OC)cc1 (configuration not stated)	33	6	-1	8
C[C@H]1CN([C@@H](C)CO)C(=O)c2ccccc2-c2ccccc2CO[C@@H]1CN(C)Cc1ccc(Cl)c(Cl)c1	nt	4	nt	19*
SMILES	UBC9 SUMO inh	Casp6 inh	NSD2 inh	SIRT5 block
Cc1ccc(CNC(=O)C2CCCN(c3nc4ccsc4c(=O)s3)C2)cc1 (configuration not stated)	22	-2	-4	18*
CCNc1nc(-c2cc(C)n(Cc3ccco3)c2C)cs1	56*	51*	4	-4
COc1ccccc1OCCSc1nc2ccccc2n1CC(O)CO (configuration not stated)	17	1	-2	18*
CCOC(=O)c1c(C)nc(C)c(C(=O)OCC)c1-c1ccc(OC)cc1	-6	-2	-2	26*
C[C@H](CO)N1C[C@H](C)[C@@H](CN(C)C(=O)NC2CCCCC2)OCCCC[C@H](C)Oc2ccc(NC(=O)C3CCCCC3)cc2C1=O	nt	-1	nt	16*
COc1cccc(S(=O)(=O)Nc2ccc3c(c2)[C@H]2C[C@@H](CC(=O)NC4CCCCC4)O[C@H](CO)[C@H]2O3)c1	nt	64*	nt	3
CCC(=O)N1CC2(CN(Cc3ccncc3)C2)c2c(n(C)c3cc(OC)ccc23)[C@@H]1CO	nt	-2	nt	-4
CO[C@H]1CN(C)C(=O)c2ccc(NC(=O)C3CCCCC3)cc2OC[C@H](C)N(Cc2nccs2)C[C@@H]1C	nt	1	nt	1
O=C(N[C@H]1C=C[C@@H](CC(=O)N2CCOCC2)O[C@@H]1CO)c1ccccn1	nt	3	nt	-1
CC(=O)Nc1ccc(S(=O)(=O)Oc2cccc(/C=C3\SC(N)=NC3=O)c2)cc1	50*	0	-9	-5
O=C(C[C@H]1C[C@H]2c3cc(NC(=O)Nc4ccc(C(F)(F)F)cc4)ccc3O[C@H]2[C@@H](CO)O1)NCc1ccccn1	nt	2	nt	-3
CO[C@@H]1CN(C)C(=O)c2cc(NC(C)=O)ccc2OC[C@H](C)N(Cc2cncnc2)C[C@H]1C	nt	4	nt	-1
CC=Cc1ccc2n(c1=O)C[C@@H]1[C@@H](CO)[C@H](C(=O)NCC(F)(F)F)N(CC3CC3)[C@H]21 (mixture of isomers)	nt	-1	nt	1
C[C@@H]1CCCCO[C@H](CN(C)Cc2ccc(C(F)(F)F)cc2)[C@H](C)CN([C@@H](C)CO)C(=O)c2cc(NS(=O)(=O)c3ccccc3)ccc2O1	nt	-3	nt	5
C[C@H](CO)N1C[C@H](C)[C@@H](CN(C)C(=O)c2ccc(N3CCN(C)CC3)cc2)OCc2cnnn2CCCC1=O	nt	-4	nt	33*!
CCOC(=O)c1ccc(NC(=O)O[C@H]2[C@H](OC(=O)Nc3ccccc3)[C@@H](OC(=O)Nc3ccccc3)[C@@H](OC)O[C@@H]2CO)cc1	nt	3	nt	20*
Cc1ccc(S(=O)(=O)Nc2ccc3c(c2)C(=O)N([C@@H](C)CO)C[C@@H](C)[C@H](CN(C)S(=O)(=O)c2ccc(F)cc2)OCCCC[C@@H](C)O3)cc1	nt	0	nt	18*
COc1ccc(-c2cc(-c3ccccc3)c(C#N)c(S(C)=O)n2)cc1 (configuration not stated)	40	nt	-1	nt
O=C(CCS(=O)(=O)c1ccccc1)N1CCCc2ccccc21	2	0	22	17*
C[C@H](CO)N1C[C@H](C)[C@@H](CN(C)Cc2ccc(C(F)(F)F)cc2)OCCCC[C@H](C)Oc2ccc(NS(=O)(=O)c3ccc(F)cc3)cc2C1=O	nt	0	nt	20*
Cc1nn(-c2ccccc2)c(Cl)c1/C=N/Nc1nc2ccccc2[nH]1	-11	-7	0	-2
Cc1ccc(C(=O)OCC(=O)N2CCOCC2)cc1	16	2	19	-3
O=C(C[C@@H]1CC[C@H]2[C@@H](COC[C@H](O)CN2C(=O)Nc2cc(Cl)cc(Cl)c2)O1)NCC1CCCCC1	nt	1	nt	9
COC(=O)C1(Cc2cc(-c3ccc(OC)cc3OC)no2)CCN(C(=O)OC(C)(C)C)CC1	-1	5	nt	34*
Nc1nccc(-c2ccc(-n3cnc4ccccc43)cc2)n1	9	1	-6	21*
CC(C)CC(=O)Nc1ccc2oc(-c3cccnc3)nc2c1	53*	nt	-2	nt
C[C@@H]1CN([C@@H](C)CO)C(=O)Cc2cc(NC(=O)Nc3ccc(F)cc3)ccc2O[C@@H]1CN(C)C(=O)Nc1ccccc1	nt	2	nt	-4
C[C@@H]1CN([C@@H](C)CO)C(=O)c2cc(NS(=O)(=O)c3cn(C)cn3)ccc2O[C@@H]1CN(C)C(=O)Nc1ccccc1	nt	-3	nt	5
N#CCOC(=O)c1sccc1-n1cccc1	-7	nt	3	nt
C[C@@H](NC(=O)C[C@H]1C=C[C@H](NC(=O)C2CCC2)[C@H](CO)O1)c1ccccc1	nt	2	nt	1
